Source: ChEMBL document CHEMBL1201862, “PubChem BioAssay data set” (2004)
About 3,700 (6.5%) of roughly 57,000 sequences were called active. No stated cut-off is given here; in the data, active = GI50 up to about 1.1 µM and inactive = higher. Not all results are given here. Measured potencies and affinities stand elsewhere.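 Compound exposure: 48 hours, 5 concentrations, 96-well plates. Abbreviation: GI50, concentration required for 50% inhibition of growth.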

System: ACHN
Assay: NCI tumour cell line growth inhibition, 48 h

Question: How did the GI50 turn out when CISPLATIN, CHEMBL11359 was run?
Answer: The GI50 was 1.22 µM.

Question: Which GI50 does the source give for “cis-Bis[[(trimethylsilyl)methyl]amino]tetrachloroplatinum(IV), CHEMBL2146191” here?
Answer: Its GI50 is 6.25 µM.

Question: “[Bis(aminomethyl)dimethylsilane]dichloroplatinum (II), CHEMBL2146201” was tested. Which GI50 did it give?
Answer: The GI50 was 12.6 µM.

Question: “[Bis(aminomethyl)tetramethylenesilane]dichloropaltinum(II), CHEMBL2146205” was tested. Which GI50 did it give?
Answer: Its GI50 is 12.3 µM.

Question: For “[Bis(aminomethyl)pentamethylenesilane]dichloropaltinum(II), CHEMBL2146202”, which GI50 is on record?
Answer: The GI50 was 1.63 µM.

Question: How did the GI50 turn out when “mu-(1,7-nanodiamine-N,N')bis-(cis-aminedichloroplatimum (II)), CHEMBL2146215” was run?
Answer: Its GI50 is 27.8 µM.

Question: “[Bis(aminomethyl)ethylmethylsilane]tetrachloroplatinum(IV), CHEMBL2146192” was tested. Which GI50 did it give?
Answer: Its GI50 is 2.67 µM.

Question: With “[Bis(aminomethyl)pentamethylenesilane]tetrachloropaltinum(IV), CHEMBL2146204” as the substance, how does the GI50 read?
Answer: Its GI50 is 1.79 µM.

Question: With “[Bis(aminomethyl)tetramethylenesilane]tetrachloropaltinum(IV), CHEMBL2146189” as the substance, how does the GI50 read?
Answer: Its GI50 is 3.69 µM.

Question: With “[Bis(aminomethyl)dimethylsilane]tetrachloroplatinum(IV), CHEMBL2146190” as the substance, how does the GI50 read?
Answer: The GI50 was 4.84 µM.

Question: “[Bis(aminomethyl)diethylsilane]tetrachloroplatinum(IV), CHEMBL2146203” was tested. Which GI50 did it give?
Answer: Its GI50 is 2.99 µM.
